JMJD2A Tudor: blocks the human JMJD2A Tudor domain; O75164; AlphaScreen JMJD2A-Tudor / H3K4me3 peptide binding; Potency, µM (highest dose often 114 µM), for inactives: at the highest dose activity change, negative = inhibition, usual class: inhibitors; 390,000 tested, 4.4% active; also: % is scaled to controls: 0 for no effect and ±100 for the full control effect; nearly all actives have a fitted effect of over 50% in size
Sfp PPTase inh: blocks B. subtilis Sfp PPTase activity. Q9F4F7. Biochemical Sfp PPTase activity, qHTS. AID 1490. Potency, µM, for the others: largest response in the series, negative = inhibition, usual class: inhibitors. 310,000 tested, 3.5% active;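 also: the enzyme is Sfp with the accession as filed and its product quenches rhodamine fluorescence; 0% = enzyme reaction without inhibitor and -100% = no enzyme wells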
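After 15 min at room temperature with compound, 15 nM Sfp received 5 uM rhodamine-CoA plus 12.5 uM BHQ-2-ybbR (50 mM Hepes pH 7.6, 10 mM MgCl2). Rate came from the fluorescence difference over 30 min, ex 525/em 598 nm.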
HP1b chromo inh: HP1-beta chromodomain-methylated histone interaction inhibition | AlphaScreen HP1-beta / biotin-H3K9me3 peptide binding | 390,000 tested, 0.56% active | P83916 | Potency, µM (doses to about 114 µM), inactives show at the top dose activity change, negative = inhibition, actives largely listed as inhibitors | AID 540317; also: nearly all actives have a fitted effect of over 70% in size
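HP1-beta protein (50 nM final) preincubated 30 min at room temperature with biotinylated H3(1-18)K9me3 peptide (50 nM) in PBS pH 7.4, 0.01% Tween-20, then compound added for 30 min. AlphaScreen streptavidin donor/nickel chelate acceptor beads (10 ug/mL final), 30 min dark, luminescence read.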
G9a block: G9a (human) methyltransferase inhibition | Q96KQ7 | 350,000 tested, 8.8% active | AID 504332 | Potency, µM (highest dose often 102 µM), without a hit: top-dose activity, negative = inhibition, usual class: inhibitors | G9a H3K9 monomethylation, AlphaScreen, 2 h; also: % is scaled to controls: 0 for no effect and ±100 for the full control effect; nearly all actives have a fitted effect of over 75% in size
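Methyltransferase reactions run at room temperature for 2 h (20 nM enzyme, 500 nM biotin-H3K9 peptide, 20 uM SAM) after a 15 min compound preincubation; product detected by AlphaScreen beads and anti-H3K9me1 antibody.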
BAZ2B block: inhibitors of human BAZ2B bromodomain | AID 504333 | Q9UIF8 | 360,000 tested, 4.4% active | Potency, µM (top dose mostly 114 µM), for the others: at the highest dose activity change, negative = inhibition, actives largely listed as inhibitors | AlphaScreen BAZ2B-H3K14Ac peptide displacement; also: % is scaled to controls: 0 for no effect and ±100 for the full control effect; nearly all actives have a fitted effect of over 60% in size
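Protein-peptide AlphaScreen: BAZ2B 50 nM, b-H3K14Ac 50 nM, 1x PBS pH 7.4 + 0.01% Tween-20. Preincubation 30 min RT; cpd 30 min RT (top 110 uM); beads 20 min RT, light-protected.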
* hit, by the source's call; ? = inconclusive; / = no result given; [ ] = another dose, or the depositor's remark. This is a sample that favours compounds with a hit; in the whole collection about 12% have one here. Calls follow the shape of the dose curve; as a rule, active = well fitted curve in the direction sought with a large enough effect; inconclusive = small, poorly fitted or top-dose-only effect, or another doubt; inactive = no such curve, though single readings can be large; an effect the other way counts as inactive or inconclusive. Potency is read from the fitted curve at half-maximal effect.

SMILES	JMJD2A Tudor	Sfp PPTase inh	HP1b chromo inh	G9a block	BAZ2B block
CCc1cccc(C)c1NC(=O)CCn1nc(C)c2c(C)n(-c3ccccc3)nc2c1=O	-27%	/	4%	-27%[59 µM]	-20%
CCCCNC(=S)Nc1ccc(C(F)(F)F)cc1	20%	-1%	57%	44%	8%
Cc1oc(-c2ccc(F)cc2)nc1CN(Cc1ccccn1)CC1CCCO1 (configuration not stated)	20µM*	0%	?	1%	-14%
COc1cc2nc(NC(=O)c3ccc(S(=O)(=O)N4CCCC4)cc3)sc2cc1OC	-10%	/	28%	-26%[59 µM]	4%
CCOCCCN(C(=O)c1snc(C(N)=O)c1N)C(C(=O)NC1CCCC1)c1ccc(F)cc1 (configuration not stated)	-7%	13%	41%	-3%	6%
COc1ccccc1C(=O)N/C(=C/c1ccc(Br)cc1)C(=O)N1CCCC1	50µM*	-11%	-19%	14%	-15%
O=S(=O)(Nc1nc2n(n1)C(c1ccccc1)C=C(c1ccc(Cl)cc1)N2)c1ccccc1 (configuration not stated)	-5%	/	55%	?	79µM*
CC(=O)NC1CCCN(O)C(=O)/C=C(\C)CCOC(=O)C(NC(C)=O)CCCN(O)C(=O)/C=C(\C)CCOC(=O)C(NC(C)=O)CCCN(O)C(=O)/C=C(\C)CCOC1=O (configuration not stated)	1%	56µM*	78%	-107%[59 µM]	-22%
C/C(=N\NS(=O)(=O)c1ccccc1)c1cc(Cl)cc(Cl)c1O	-30%	13%	5%	45µM*	?
COc1ccc(CNC(=O)Cn2cc(C(F)(F)F)ccc2=O)cc1	-11%	-8%	16%	50µM*	12%
CCCC(=O)Oc1c(Sc2ccc(C)cc2)c(C)nn1-c1ccccc1	-6%	/	89%	2µM*	37%
O=C(CNc1ccc(F)cc1Cl)Nc1cccc(S(=O)(=O)N2CCCCC2)c1	-6%	/	25%	-1%[12.7 µM]	-9%
Nc1c(C(=O)Nc2ccccc2Cl)c2ccccn2c1C(=O)c1ccc(Cl)cc1	-12%	/	39%	3%[59 µM]	0%
C/C(CC(=O)Nc1ccc(N(C)C)cc1)=N\NC(=O)c1ccccn1	?	-23%	?	50µM*	56µM*
Cc1ccc2c(c1)c1nnc(SCC(=O)N3CCN(c4ccc(F)cc4)CC3)nc1n2CC(=O)O	-23%	71µM*	7%	-5%[59 µM]	-30%
COc1ccc(C)cc1-n1c(-c2ccncc2)n[nH]c1=S	20µM*	-5%	41%	?	1%
CCOc1ccc(C(=O)N/N=C/c2ccc(-c3ccc(S(=O)(=O)Nc4ncccn4)cc3)o2)cc1	89µM*	-5%	-6%	-7%[12.7 µM]	79µM*
O=C(Cc1ccc(NC(=O)N2CCCCc3ccccc32)cc1)NCc1ccccc1	-17%	/	38%	-3%[59 µM]	5%
Cc1cc(C)nc(SCC(=O)NC2=NN=C(c3ccc(Br)cc3)CS2)n1	-23%	40µM*	-16%	?	0%
C#CCOCCOCCOCCNc1nc(N2CCN(C(=O)CCCCCCCCCCNC(=O)Cn3cc(CCCCCN)nn3)CC2)nc(N2CCN(C(=O)CCCCCCCCCCNC(=O)Cn3cc(C[C@@H](C)O)nn3)CC2)n1	25µM*	/	-27%	13%[2.33 µM]	79µM*
O=C(Cn1nc(-c2ccco2)ccc1=O)Nc1cc(Cl)ccc1Cl	-12%	45µM*	29%	/	8%
Cc1ccc(NC(=O)Cn2cc(C(F)(F)F)cc(Cl)c2=O)cc1S(=O)(=O)N1CCCCC1	-24%	/	7%	50µM*	4%
CN(C)c1ccc(C(CNS(=O)(=O)c2ccc3ccccc3c2)c2c[nH]c3ccccc23)cc1 (configuration not stated)	28µM*	9%	?	10µM*	13µM*
COc1ccccc1N=Nc1c(C)n[nH]c1C	-10%	4%	16%	7%	-17%
CCCCCCCNC(=O)C1(CC2CC(c3ccc(Cl)cc3)=NO2)CCNCC1 (configuration not stated)	-28%	-14%	31%	?	1%
SMILES	JMJD2A Tudor	Sfp PPTase inh	HP1b chromo inh	G9a block	BAZ2B block
CCOc1ccc(NC(=O)Cn2c(C)cc3ccccc3c2=O)cc1	0%	/	25%	-1%[59 µM]	-1%
Cn1c(CC(=O)Nc2ccccc2Cl)nnc1SCC(=O)NC1=NCCS1	4%	1%	15%	-11%	?
O=C(Nc1nnc2n1CCS2)c1ccc(Br)o1	20µM*	56µM*	29%	1.8µM*	20µM*
CCC(=O)Nc1c2c(nn1-c1ccc(C)cc1C)CSC2	-13%	?	23%	50µM*	-3%
COc1cccc(C(=O)/C=C/Nc2ccc(S(=O)(=O)Nc3ccc(C(C)=O)cc3)cc2)c1	-14%	48%	-18%	50µM*	-3%
Cc1ncc(S(=O)(=O)c2ccccc2)c(-c2ccccc2)n1	22%	17%	27%	?	-10%
Fc1c(-c2ccc3ncnc(NCc4cccs4)c3c2)ccc2c1OCO2	-24%	/	/	/	/
CCc1cnc2c(c1SCC(=O)N1CCCCC1)c(=O)n(C)c(=O)n2C	-10%	/	-11%	-3%[59 µM]	-4%
O=C(C[n+]1cc(-c2ccccc2)n2c1CCCCC2)c1ccc(Cl)cc1	3%	4%	44%	-9%[59 µM]	-3%
COc1cc(NC(=O)CSCC(=O)Nc2cc(OC)cc(OC)c2)cc(OC)c1	-25%	3%	27%	0%[59 µM]	-10%
OC1CCN(Cc2ccc3ccccc3c2)CC1	3.5µM*	7%	?	11µM*	?
CCC(=O)N1CCc2cc(Br)cc(S(=O)(=O)N3CCCC(C(=O)Nc4ccc(C(C)C)cc4)C3)c21 (configuration not stated)	-26%	/	6%	-30%[59 µM]	2%
CCN(CC)c1ccc(NS(=O)(=O)c2cc3[nH]c(=O)c(=O)[nH]c3cc2C)c(C)c1	45µM*	/	-29%	14µM*	50µM*
O=C(CSc1nc2ccccc2[nH]1)N=Nc1c(O)[nH]c2ccccc12	-28%	-11%	3%	45µM*	-30%
CNc1sc(C(=O)c2cccs2)c(N)c1-c1nc2ccccc2s1	50µM*	13µM*	-16%	?	-6%
CCOC(=O)c1ccc2[nH]c3c(c2c1)CCCC3	-54%	1%	?	35µM*	32µM*
CCOC(=O)CN1C(=O)N(CC(=O)OCC)C(c2ccccc2)(c2ccccc2)C1=O	-6%	12%	38%	-1%	-1%
CSc1nc2sc3c(c2c(=O)n1Cc1ccccc1)CCC(C(C)(C)C)C3 (configuration not stated)	-4%	/	21%	-34%[59 µM]	-15%
COc1ccc(C(=O)CSc2nnc(-c3ccco3)c(-c3ccco3)n2)cc1	22µM*	8.9µM*	?	8.9µM*	20µM*
COc1ccc(-c2nn(CCC(=O)O)cc2CCC(=O)O)cc1	9%	3%	31%	?	-4%
Cc1cc(C)c(C#N)c(SCC(=O)Nc2cccc(S(=O)(=O)N3CCCC3)c2)n1	-8%	/	42%	50µM*	-3%
COc1ccc(N2CCN(C(=O)CN3CCN(C(c4ccccc4)c4ccccc4)CC3)CC2)cc1	25µM*	4%	-73%	?	50µM*
O=C(O)CNC(=O)/C(=C/c1ccco1)NC(=O)/C=C/c1ccccc1	-1%	56µM*	29%	?	?

Screening data (PubChem)
